# Screening data as filed in PubChem.
# PfHsp90 yeast 2: growth inhibition of yeast expressing Plasmodium Hsp90; S. cerevisiae expressing PfHsp90, BacTiter-Glo ATP, 48 h; yeast lacking PDR1 and PDR3 efflux regulators; inhibition, % at 9.4 µM; 310,000 compounds, 0.32% hits; AID 504621;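 active means every replicate shows inhibition above about 80%, whatever the replicate mean, limit read from the data; inconclusive means mean inhibition reaches the set limit but some replicate falls short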;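 further: 0% = DMSO neutral controls and 100% = 20 µM radicicol positive controls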
# TIM10 inh: inhibits growth of TIM10 yeast strain; AID 463195; inhibition, % at 10 µM; S. cerevisiae TIM10 strain growth, BacTiter-Glo luminescence, 24 h; 330,000 compounds, 1.4% hits;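 active means inhibition of 40% or more at the single tested concentration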;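 further: wild-type TIM10 isogenic control strain grown at permissive 25 °C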
# tim23-1 inh: tim23-1 yeast growth inhibition; inhibition, % at 20 µM; S. cerevisiae tim23-1 growth, BacTiter-Glo luminescence, 24 h; 330,000 compounds, 1.3% hits;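 active means growth inhibition of the mutant yeast at or above 50%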;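 further: temperature-sensitive mutant grown at 25 °C; plate controls were DMSO-treated mutant yeast for no effect and medium wells lacking yeast for full effect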
# tim10-1 inh: inhibits growth of tim10-1 mutant yeast. inhibition, % at 20 µM. 330,000 compounds, 2.2% hits. S. cerevisiae tim10-1 ts strain growth, BacTiter-Glo, 24 h;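 active means inhibition of at least 40%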;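 further: mutant grown at 25 °C; 0% = DMSO wells with yeast and 100% = wells holding no yeast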
# Calb FLC: affects C. albicans growth with fluconazole; C. albicans CaCi-2 (fluconazole-resistant clinical isolate) + fluconazole, Alamar Blue growth, 48 h; 300,000 compounds, 0.57% hits; growth inhibition, % (concentration not given with the values);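 active means growth inhibition above about 58% in most replicates, limit read from the data, passing the limit was not always enough; inconclusive means exactly half the replicates above a set limit; inactive means most replicates below a set limit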;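 further: all wells also contain fluconazole at 8 µg/ml as a sub-toxic cotreatment; 0% = median of DMSO wells and 100% = median of geldanamycin control wells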
# SKKanGAS inh: blocks kanamycin growth of S. pyogenes SKKanGAS strain | inhibition, % at 7.5 µM | BacTiter-Glo, 6 h | 300,000 compounds, 1.3% hits;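 active means mean replicate score, as percent of positive control median, at least 50; inconclusive means mean below 50 but one replicate at or above 50; inactive means mean and every replicate below 50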;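 further: strain carries kanamycin resistance gene driven by streptokinase promoter and grows in 40 µg/ml kanamycin; loss of luminescence reflects streptokinase promoter inhibition or plain growth inhibition; 0% = median of DMSO wells and 100% = positive control at its reference dose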
# * marks the source's active call; other numbers are inactive results; u = inconclusive; x = no result given. This is a sample that favours compounds with a hit; in the whole collection about 4.7% have one here.
SMILES,PfHsp90 yeast 2,TIM10 inh,tim23-1 inh,tim10-1 inh,Calb FLC,SKKanGAS inh
S=C(Nc1ccccn1)Nc1ccccc1Cl,-16,27,28,6,-15,15
CCCCn1c(N)c(N(C(=O)CSc2nnc(C)n2-c2ccccc2)C2CCCC2)c(=O)[nH]c1=O,13,0,-6,-1,x,x
c1ccc2c(c1)CCN(c1ncnc3c1[nH]c1ccccc13)C2,-26,26,48,28,92*,5
CCc1ccc(C2=NN(c3ccc(S(N)(=O)=O)cc3)C(c3ccc(F)cc3)C2)cc1 (stereo unspecified),-84,11,-3,21,u,102*
C/C(=N\N=c1/sc2ccccc2n1C)c1ccc(N2CCOCC2)cc1,-1,2,13,18,-3,7
O=C(OCc1ccccc1)c1ccc(NCc2cc(O)ccc2O)cc1,108*,x,x,x,x,x
CCc1ccc(NC2=CC(=O)CC(C)(C)C2)cc1,-13,-13,20,27,-8,7
CC(Oc1cccc(Cl)c1)C(=O)Nc1ccccc1N1CCCCC1 (stereo unspecified),17,-5,-4,-22,6,73*
O=C1/C(=N\S(=O)(=O)c2cccs2)C([n+]2ccc(CCCc3ccccc3)cc2)=C([O-])c2ccccc21,x,0,10,7,-4,110*
O=C(CN(Cc1ccco1)C(=O)c1ccc(F)cc1)Nc1ccccc1Br,8,10,29,-2,x,x
O=C1N=C(c2ccccc2)S/C1=C\c1cccs1,0,25,36,6,-3,-1
Cc1nn(CC(=O)NC2C(=O)N3C(C(=O)O)=C(CSc4nnnn4C)CSC23)cc1Br (stereo unspecified),-6,-15,0,5,19,109*
Cc1ccc(-c2nnc(NC(=O)c3ccco3)o2)c(C)c1,-22,5,21,22,u,84*
BrC(=C\c1ccccc1)/C=N/n1cnnc1,20,x,x,x,86*,8
CC(C#N)Sc1ccc(S(=O)(=O)N2CCCC2)cn1 (stereo unspecified),1,1,9,7,x,x
CC1(C(=O)OCC(=O)Nc2nc(-c3ccc(F)c(F)c3)cs2)CC1(Cl)Cl (stereo unspecified),14,30,23,0,-7,71*
CC1=NN(c2ccccc2)C(=O)C1C(=O)C(=O)Nc1ccc(F)cc1 (stereo unspecified),-2,2,4,5,-2,3
COc1ccccc1N=c1scc(-c2ccc3c(c2)NC(=O)CO3)n1CC1CCCO1 (stereo unspecified),-24,14,6,14,2,-10
COc1ccc(C(=O)Nc2cc(C)nn2-c2ccc(C)cc2)cc1,5,1,17,16,2,0
Cc1cc(N)n2ncc(-c3ccccc3)c2n1,7,22,15,28,-2,-7
Cc1nn(CCC(=O)O)c2nc(-c3cccnc3)cc(C(F)(F)F)c12,18,-8,7,12,6,1
COc1cccc(C2C(C(=O)c3cc4ccccc4o3)=C(O)C(=O)N2c2cc(C)on2)c1OC (stereo unspecified),2,8,10,9,78*,19
Cc1ccc(C)c(-c2csc(N)c2C(=O)OC(C)C)c1,5,-2,16,17,6,53*
O=C(Nc1ccccc1C(=O)O)/C(=C/c1ccc(Cl)cc1Cl)NC(=O)c1ccco1,-4,-12,-13,-1,14,5
N#Cc1c(Nc2ccccc2)[n+]([O-])c2ccc(Cl)cc2[n+]1[O-],-157,x,x,x,x,x
SMILES,PfHsp90 yeast 2,TIM10 inh,tim23-1 inh,tim10-1 inh,Calb FLC,SKKanGAS inh
COc1cccc(C(=O)Nc2nnc(-c3ccc(F)cc3)o2)c1,-27,21,-35,28,83*,91*
O=C(N/N=C\C=C\c1ccc([N+](=O)[O-])o1)c1cccs1,3,0,13,28,91*,91*
OCC#CCSc1nnc(-c2ccc(Br)cc2)o1,5,35,14,16,-48,-3
CCCC(C)c1oc(=O)cc(O)c1C (stereo unspecified),-10,-5,19,-2,x,x
COCCCNC(=S)NNC(=S)Nc1cccc(Cl)c1,-16,33,20,25,3,52*
COc1ccc(-c2nc3ncccn3c2Nc2ccccc2)cc1,7,25,7,16,-2,6
Cc1ccc(C(=O)/C=C/c2ccc(-c3ccccc3[N+](=O)[O-])o2)cc1,6,39,31,37,5,-3
